# Records with an inconclusive call do not appear. Calls of active or inactive are those of the source. How the source made its calls: active means hit-call score of the fitted dose curve at least 0.9, where 1 is the maximum; inconclusive means response in the unintended direction; inactive means score below 0.9.
# Key:
# [1] = test system: guinea pig Leukotriene B4 Receptor (LTB4), gene 100379538; assay: NVS_GPCR_gLTB4: NovaScreen (NVS) G Protein-Coupled Receptor Assay for guinea pig Leukotriene B4 Receptor (LTB4) (AID 2283247)
# In short: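 Radioligand displacement on guinea pig spleen membranes, filter-based scintillation counting 2 h after dosing. Primary duplicate single point at 25 uM; hits over threshold (e.g. 30% inhibition) run in concentration-response up to 50 uM, DMSO baseline.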
# [2] = target: Adenosine receptor A1 (Bos taurus) (UniProt P28190); assay: NVS_GPCR_bAdoR_NonSelective: NovaScreen (NVS) G Protein-Coupled Receptor Assay for bovine Adenosine Receptor (AdoR), Non-selective Binding (AID 2283244)
# In short: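 Bovine striatal membranes, radioligand displacement binding, 1 h after dosing, filter-based scintillation counting. Screened in duplicate at 25 uM, then concentration-response up to 50 uM; loss of specific binding relative to DMSO.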
# [3] = target: sheep Cyclooxygenase-2 (Cox2), PTGS2 (gene 443460) (UniProt P79208); assay: NVS_ENZ_oCOX2: NovaScreen (NVS) Enzymatic Assay for sheep Cyclooxygenase-2 (Cox2) (AID 2283231)
# In short: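 Enzyme from ovine placenta, cell-free; colorimetric absorbance read 0.66 hour after dosing, loss of signal vs DMSO. Screened in duplicate at 25 uM, then concentration-response up to 50 uM.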
# [4] = target: sheep Cyclooxygenase-1 (Cox1), PTGS1 (gene 443551) (UniProt P05979); assay: NVS_ENZ_oCOX1: NovaScreen (NVS) Enzymatic Assay for sheep Cyclooxygenase-1 (Cox1) (AID 2283239);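 further: actives reduce cyclooxygenase activity so potencies are for inhibitors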
# In short: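 Absorbance read-out of cyclooxygenase activity in a cell-free preparation from sheep seminal vesicles, taken 0.66 hour after dosing. Initial testing was in duplicate at 25 uM, and confirmatory testing was run in concentration series.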
# [5] = target: rat Constitutive Nitric Oxide Synthase (CNOS), Nos1 (gene 24598) (UniProt P29476); assay: NVS_ENZ_rCNOS: NovaScreen (NVS) Enzymatic Assay for rat Constitutive Nitric Oxide Synthase (CNOS) (AID 2283236)
# In short: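 Enzyme activity in rat brain membrane preparation, read 1 h after dosing by filter-based radiometric scintillation counting. Primary screen in duplicate at 25 uM; actives (e.g., ≥30% inhibition) then run in concentration-response up to 50 uM.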
# [6] = target: bovine Dopamine Receptor (DR), Non-selective Binding, DRD1 (gene 281125) (UniProt Q95136); assay: NVS_GPCR_bDR_NonSelective: NovaScreen (NVS) G Protein-Coupled Receptor Assay for bovine Dopamine Receptor (DR), Non-selective Binding (AID 2283241)
# In short: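 Bovine striatal membranes; radioligand displacement read by filtration and scintillation counting 1 h after dosing, loss of signal vs DMSO. Screened in duplicate at 25 uM, then concentration-response for hits.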
# [7] = NVS_GPCR_bNPY_NonSelective: NovaScreen (NVS) G Protein-Coupled Receptor Assay for bovine Neuropeptide Y (NPY) Receptor, Non-selective Binding (AID 2283245)
# In short: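 Bovine hippocampal membranes incubated 1 hour with radioligand and test chemical. Bound ligand measured by filter-based scintillation counting. Single-concentration screen at 25 uM in duplicate, then concentration-response up to 50 uM.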
# [8] = target: guinea pig Leukotriene D4 Receptor (LTD4), CYSLTR1 (gene 100135514) (UniProt Q2NNR5); assay: NVS_GPCR_gLTD4: NovaScreen (NVS) G Protein-Coupled Receptor Assay for guinea pig Leukotriene D4 Receptor (LTD4) (AID 2283248)
# In short: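 Radioligand displacement on guinea pig lung membranes, 1 h incubation, filtration and scintillation counting; DMSO as negative control. Duplicate 25 uM primary screen, then singleton concentration-response up to 50 uM.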
# [9] = test system: bovine Histamine 1 Receptor (H1), gene 281231; assay: NVS_GPCR_bH1: NovaScreen (NVS) G Protein-Coupled Receptor Assay for bovine Histamine 1 Receptor (H1) (AID 2283246)
# In short: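 Radioligand displacement on bovine cerebellar membranes, 1 h after dosing, filter-based scintillation read-out; loss of signal vs DMSO. Duplicate single-concentration screen at 25 uM, then concentration-response up to 50 uM for hits.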
# [10] = target: rat Catechol-O-Methyl Transferase (COMT), Comt (gene 24267) (UniProt P22734); assay: NVS_ENZ_rCOMT: NovaScreen (NVS) Enzymatic Assay for rat Catechol-O-Methyl Transferase (COMT) (AID 2283235)
# In short: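 Cell-free enzyme activity with protein extracted from rat dorsal striatum, measured by HPLC with absorbance detection. Compounds screened at 25 uM in duplicate; actives then run in concentration-response up to 50 uM, loss of signal versus DMSO.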
# sheep Cyclooxygenase-1 (Cox1), PTGS1 (gene 443551), sequence (P05979 whole entry, looked up): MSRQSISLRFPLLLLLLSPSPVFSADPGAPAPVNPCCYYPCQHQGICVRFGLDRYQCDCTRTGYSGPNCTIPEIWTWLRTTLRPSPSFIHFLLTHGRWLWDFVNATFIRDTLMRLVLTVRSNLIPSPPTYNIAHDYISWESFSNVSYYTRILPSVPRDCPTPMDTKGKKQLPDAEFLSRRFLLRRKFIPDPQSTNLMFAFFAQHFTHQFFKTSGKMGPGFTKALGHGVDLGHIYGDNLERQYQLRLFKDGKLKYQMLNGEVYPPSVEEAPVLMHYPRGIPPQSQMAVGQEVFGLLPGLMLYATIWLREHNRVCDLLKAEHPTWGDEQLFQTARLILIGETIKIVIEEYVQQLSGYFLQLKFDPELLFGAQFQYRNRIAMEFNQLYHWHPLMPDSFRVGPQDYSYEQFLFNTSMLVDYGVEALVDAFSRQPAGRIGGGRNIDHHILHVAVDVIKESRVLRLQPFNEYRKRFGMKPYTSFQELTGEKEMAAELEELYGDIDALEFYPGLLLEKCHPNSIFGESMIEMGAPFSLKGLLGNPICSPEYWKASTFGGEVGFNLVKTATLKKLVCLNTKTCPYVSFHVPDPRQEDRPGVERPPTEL
# Adenosine receptor A1 (Bos taurus), sequence (P28190 whole entry, looked up): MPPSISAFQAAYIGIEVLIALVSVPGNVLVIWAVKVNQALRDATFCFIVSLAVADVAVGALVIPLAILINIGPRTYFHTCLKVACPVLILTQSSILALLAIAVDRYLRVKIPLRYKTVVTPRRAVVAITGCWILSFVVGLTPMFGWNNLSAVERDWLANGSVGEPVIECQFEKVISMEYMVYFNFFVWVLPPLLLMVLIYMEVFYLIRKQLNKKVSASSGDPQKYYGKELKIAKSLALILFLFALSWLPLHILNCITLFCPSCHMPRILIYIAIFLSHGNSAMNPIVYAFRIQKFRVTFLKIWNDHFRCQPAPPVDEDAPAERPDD
# sheep Cyclooxygenase-2 (Cox2), PTGS2 (gene 443460), sequence (P79208 whole entry, looked up): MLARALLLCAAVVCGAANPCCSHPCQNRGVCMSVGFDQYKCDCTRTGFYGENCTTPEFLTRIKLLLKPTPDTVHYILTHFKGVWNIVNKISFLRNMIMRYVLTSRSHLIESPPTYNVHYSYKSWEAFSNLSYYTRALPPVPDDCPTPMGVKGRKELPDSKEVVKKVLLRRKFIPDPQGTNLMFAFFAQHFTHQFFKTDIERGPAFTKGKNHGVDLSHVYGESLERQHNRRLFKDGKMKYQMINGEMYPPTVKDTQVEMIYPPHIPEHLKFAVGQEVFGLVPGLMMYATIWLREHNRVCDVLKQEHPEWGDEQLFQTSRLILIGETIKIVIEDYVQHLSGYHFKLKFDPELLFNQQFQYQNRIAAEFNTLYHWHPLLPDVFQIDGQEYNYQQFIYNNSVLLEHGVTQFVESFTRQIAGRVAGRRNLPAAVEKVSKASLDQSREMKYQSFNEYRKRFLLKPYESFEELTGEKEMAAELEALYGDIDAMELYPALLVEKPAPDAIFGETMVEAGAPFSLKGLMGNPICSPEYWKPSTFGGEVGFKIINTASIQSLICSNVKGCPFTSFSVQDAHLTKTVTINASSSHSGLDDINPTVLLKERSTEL
# rat Constitutive Nitric Oxide Synthase (CNOS), Nos1 (gene 24598), sequence (P29476 whole entry, looked up): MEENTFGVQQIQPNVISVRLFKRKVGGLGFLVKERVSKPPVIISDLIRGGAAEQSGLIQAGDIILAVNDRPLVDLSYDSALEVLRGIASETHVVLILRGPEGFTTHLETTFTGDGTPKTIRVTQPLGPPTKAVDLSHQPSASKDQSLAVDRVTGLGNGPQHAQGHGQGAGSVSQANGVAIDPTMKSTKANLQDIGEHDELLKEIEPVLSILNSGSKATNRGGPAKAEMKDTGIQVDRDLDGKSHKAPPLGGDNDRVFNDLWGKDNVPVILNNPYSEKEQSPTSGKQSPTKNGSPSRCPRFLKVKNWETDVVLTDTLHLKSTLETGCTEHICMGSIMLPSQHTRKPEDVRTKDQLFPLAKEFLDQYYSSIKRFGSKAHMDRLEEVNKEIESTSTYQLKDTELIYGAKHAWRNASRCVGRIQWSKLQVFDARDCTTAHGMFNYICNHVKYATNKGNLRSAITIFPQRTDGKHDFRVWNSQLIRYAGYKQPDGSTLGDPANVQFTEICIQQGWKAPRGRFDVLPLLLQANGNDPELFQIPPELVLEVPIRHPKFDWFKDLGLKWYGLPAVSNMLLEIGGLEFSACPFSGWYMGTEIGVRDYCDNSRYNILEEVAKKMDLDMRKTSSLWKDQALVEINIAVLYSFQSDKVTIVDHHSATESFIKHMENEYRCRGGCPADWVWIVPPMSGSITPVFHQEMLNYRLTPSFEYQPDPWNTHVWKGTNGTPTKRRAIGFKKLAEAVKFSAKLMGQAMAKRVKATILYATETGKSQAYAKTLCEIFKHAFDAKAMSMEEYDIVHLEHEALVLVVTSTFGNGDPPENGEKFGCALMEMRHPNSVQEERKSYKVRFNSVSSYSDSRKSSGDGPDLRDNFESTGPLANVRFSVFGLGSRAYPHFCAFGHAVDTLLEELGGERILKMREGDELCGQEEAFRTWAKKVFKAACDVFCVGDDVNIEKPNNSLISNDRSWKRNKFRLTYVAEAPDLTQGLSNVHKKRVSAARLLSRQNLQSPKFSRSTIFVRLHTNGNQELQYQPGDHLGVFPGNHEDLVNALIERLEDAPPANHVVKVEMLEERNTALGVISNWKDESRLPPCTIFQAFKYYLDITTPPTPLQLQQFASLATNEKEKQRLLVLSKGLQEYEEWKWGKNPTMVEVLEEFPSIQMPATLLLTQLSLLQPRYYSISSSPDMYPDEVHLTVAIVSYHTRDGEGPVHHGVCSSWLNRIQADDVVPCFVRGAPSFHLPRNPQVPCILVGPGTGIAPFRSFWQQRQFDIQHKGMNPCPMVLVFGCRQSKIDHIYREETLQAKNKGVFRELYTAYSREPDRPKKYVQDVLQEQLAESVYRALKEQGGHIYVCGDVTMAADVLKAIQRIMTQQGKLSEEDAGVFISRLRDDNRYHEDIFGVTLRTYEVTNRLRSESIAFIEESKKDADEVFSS
# guinea pig Leukotriene D4 Receptor (LTD4), CYSLTR1 (gene 100135514), sequence (Q2NNR5 whole entry, looked up): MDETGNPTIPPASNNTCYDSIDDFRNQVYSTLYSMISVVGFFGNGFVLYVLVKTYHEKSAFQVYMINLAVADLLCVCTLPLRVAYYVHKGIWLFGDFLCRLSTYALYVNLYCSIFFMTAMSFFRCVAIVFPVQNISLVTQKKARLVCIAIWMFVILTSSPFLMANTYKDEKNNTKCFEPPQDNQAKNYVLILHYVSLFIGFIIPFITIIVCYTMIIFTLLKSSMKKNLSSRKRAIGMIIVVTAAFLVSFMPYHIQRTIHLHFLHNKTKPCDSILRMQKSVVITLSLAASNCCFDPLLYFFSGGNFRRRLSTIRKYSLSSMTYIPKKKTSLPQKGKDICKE
# bovine Dopamine Receptor (DR), Non-selective Binding, DRD1 (gene 281125), sequence (Q95136 whole entry, looked up): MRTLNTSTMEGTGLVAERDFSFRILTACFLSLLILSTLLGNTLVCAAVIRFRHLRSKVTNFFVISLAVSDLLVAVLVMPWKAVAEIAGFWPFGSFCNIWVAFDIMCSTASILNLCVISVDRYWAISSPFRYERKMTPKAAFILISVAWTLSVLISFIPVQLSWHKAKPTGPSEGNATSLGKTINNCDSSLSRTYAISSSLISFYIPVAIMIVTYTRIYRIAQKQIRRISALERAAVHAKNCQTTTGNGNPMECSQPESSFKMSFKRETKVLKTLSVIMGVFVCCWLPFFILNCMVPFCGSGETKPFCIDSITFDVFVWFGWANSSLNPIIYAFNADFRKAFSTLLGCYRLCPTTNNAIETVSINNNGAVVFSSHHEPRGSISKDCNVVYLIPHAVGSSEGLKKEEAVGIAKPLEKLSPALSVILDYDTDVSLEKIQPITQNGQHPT
# rat Catechol-O-Methyl Transferase (COMT), Comt (gene 24267), sequence (P22734 whole entry, looked up): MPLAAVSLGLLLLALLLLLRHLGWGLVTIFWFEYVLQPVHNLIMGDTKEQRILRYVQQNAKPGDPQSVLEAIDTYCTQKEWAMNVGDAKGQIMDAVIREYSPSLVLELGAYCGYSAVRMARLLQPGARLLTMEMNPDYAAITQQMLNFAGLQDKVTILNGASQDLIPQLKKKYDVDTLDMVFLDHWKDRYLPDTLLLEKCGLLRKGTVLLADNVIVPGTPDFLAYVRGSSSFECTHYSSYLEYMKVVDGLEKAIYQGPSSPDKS
smiles,measurement,setting,value
CCOC(=O)NCCOc1ccc(Oc2ccccc2)cc1,outcome,[1],inactive
COC(=O)c1cccc(C)c1S(=O)(=O)NC(=O)Nc1nc(OCC(F)(F)F)nc(N(C)C)n1,AC50,[2],5.12 µM (active)
C[C@]12C[C@H](O)[C@H]3[C@@H](CCC4=CC(=O)CC[C@@]43C)[C@@H]1CC[C@@H]2C(=O)CO,outcome,[3],inactive
same,outcome,[4],inactive
same,outcome,[1],inactive
CCOC(=O)[C@H](C)Oc1ccc(Oc2nc3ccc(Cl)cc3o2)cc1,AC50,[5],9.56 µM (active)
CCCN(CCC)c1c([N+](=O)[O-])cc(C(F)(F)F)c(N)c1[N+](=O)[O-],outcome,[4],inactive
same,outcome,[6],inactive
same,outcome,[2],inactive
N#CSCSc1nc2ccccc2s1,AC50,[5],6.64 µM (active)
same,outcome,[4],inactive
CC(C)(C)[C@@H](O)[C@@H](Cc1ccc(Cl)cc1)n1cncn1,AC50,[7],46.6 µM (active)
O=C(c1ccc(O)cc1O)c1ccc(O)cc1O,AC50,[2],3.39 µM (active)
CCOC(=O)C(C)Oc1ccc(Oc2nc3ccc(Cl)cc3o2)cc1 (stereo unspecified),outcome,[5],inactive
CCNc1nc(N)nc(Cl)n1,outcome,[2],inactive
same,outcome,[8],inactive
CC(=O)[C@H]1CC[C@H]2[C@@H]3CCC4=CC(=O)CC[C@]4(C)[C@H]3CC[C@]12C,AC50,[4],17.7 µM (active)
CC(=O)S[C@@H]1CC2=CC(=O)CC[C@]2(C)[C@H]2CC[C@@]3(C)[C@@H](CC[C@@]34CCC(=O)O4)[C@H]12,outcome,[9],inactive
COC(=O)c1ccc(CNS(C)(=O)=O)cc1S(=O)(=O)NC(=O)Nc1nc(OC)cc(OC)n1,AC50,[5],7.99 µM (active)
CC(C)(c1ccc(O)cc1)c1ccc(O)cc1,outcome,[3],inactive
same,outcome,[4],inactive
N[C@@H](Cc1cc(I)c(Oc2ccc(O)c(I)c2)c(I)c1)C(=O)O,AC50,[2],3.2 µM (active)
CCCCC(CC)COC(=O)c1ccccc1C(=O)O (stereo unspecified),outcome,[5],inactive
S=C(S)NCCNC(=S)S.[Mn+2].[S-]C([S-])=NCCN=C([S-])[S-].[Zn+2],AC50,[3],12.5 µM (active)
same,AC50,[10],21.1 µM (active)
same,outcome,[4],inactive

# — PubChem BioAssay (EPA / NIEHS)
